Experimental data as given in PubChem BioAssay (EPA / NIEHS).
Records with an inconclusive call do not appear. Calls of active or inactive are those of the source. How the source made its calls, unless noted: active means hit-call score of the fitted dose curve at least 0.9, where 1 is the maximum; inactive means score below 0.9.

Legend:
[1] = molecular target: Paired box protein Pax-6 (Homo sapiens) (UniProt P26367); assay: ATG_Pax6_CIS: Attagene CIS-FACTORIAL HepG2 Assay for human Paired Box 6 (PAX6) (AID 2282956); conditions: HepG2 CIS-FACTORIAL PAX6 reporter transcription, RNA readout; actives raise or lower the signal
Procedure, shortened: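 Fluorescent RT-PCR products separated by capillary electrophoresis report PAX6-linked promoter mRNA in HepG2 cells 24 h post-dose. Curves fitted bidirectionally, DMSO as negative control.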

[2] = ATG_PXRE_CIS: Attagene CIS-FACTORIAL HepG2 Assay for human Pregnane X Receptor Element (PXRE) (AID 2282957); conditions: HepG2 Attagene CIS-FACTORIAL PXRE reporter, mRNA; actives raise or lower the signal
Procedure, shortened: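 Reporter transcripts under endogenous PXR-responsive cis-regulation quantified from total RNA of transfected HepG2 cells 24 h post-dosing, via RT-PCR with fluorescent primer extension and capillary electrophoresis. Gain or loss of signal fitted against DMSO baseline.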

[3] = ATG_PPRE_CIS: Attagene CIS-FACTORIAL HepG2 Assay for human Peroxisome Proliferator-activated Response Element (PPRE) (AID 2282958); conditions: HepG2 PPRE cis-element reporter, Attagene transcription factor profiling; actives raise or lower the signal
Procedure, shortened: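 After human HepG2 hepatoma cells were transiently transfected with cis-promoter reporter constructs, they were exposed to test chemicals for 24 hours. Reporter RNA was then reverse-transcribed, PCR-amplified, FAM-labeled, HpaI-digested and quantified by capillary electrophoresis.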

[4] = ATG_RORE_CIS: Attagene CIS-FACTORIAL HepG2 Assay for human RAR-related Orphan Receptor Element (RORE) (AID 2282959); conditions: HepG2 Attagene cis-factorial RORE reporter, mRNA; actives raise or lower the signal
Procedure, shortened: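 Measured here: transcript induction of a cis-regulated reporter in HepG2 cells transiently transfected via FuGene 6. After 24 h, RNA was processed by RT-PCR and fluorescent capillary electrophoresis; DMSO defined baseline activity.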

[5] = ATG_Sox_CIS: Attagene CIS-FACTORIAL HepG2 Assay for human SRY-box transcription factor (SOX) (AID 2282960); conditions: HepG2 Attagene cis-factorial SOX reporter, mRNA; actives raise or lower the signal
Procedure, shortened: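 Using transiently transfected HepG2 cells, reporter transcription driven by cis elements was assessed 24 h after dosing. Signal was fluorescence of capillary-separated RT-PCR products, with DMSO defining baseline activity.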

[6] = molecular target: Transcription factor Sp1 (Homo sapiens) (UniProt P08047); assay: ATG_Sp1_CIS: Attagene CIS-FACTORIAL HepG2 Assay for human Specificity Protein 1 (Sp1) (AID 2282961); conditions: HepG2 Sp1 cis-reporter transcription, actives raise or lower the signal
Procedure, shortened: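 After transient transfection of HepG2 cells with cis-promoter reporter units and 24 h chemical treatment, reporter transcripts were quantified by RT-PCR and capillary electrophoresis fluorescence. Gain- and loss-of-signal fitted against DMSO.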

[7] = ATG_SREBP_CIS: Attagene CIS-FACTORIAL HepG2 Assay for human Sterol Regulatory Element Binding (SREBP) (AID 2282962); conditions: HepG2 Attagene cis-factorial SREBP reporter, mRNA; actives raise or lower the signal
Procedure, shortened: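 Endogenous factor activity is measured in HepG2 through multiplexed reporter units under cis-element control. Following a 24 h incubation, reporter transcripts are reverse-transcribed, PCR-amplified and sized by capillary electrophoresis; activity is fitted in both directions relative to DMSO.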

[8] = molecular target: Signal transducer and activator of transcription 3 (Homo sapiens) (UniProt P40763); assay: ATG_STAT3_CIS: Attagene CIS-FACTORIAL HepG2 Assay for human Signal Transducer and Activator of Transcription 3 (STAT3) (AID 2282963); conditions: HepG2, Attagene cis-factorial STAT3 reporter transcription; actives raise or lower the signal
Procedure, shortened: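 Readout is reporter transcript quantified by RT-PCR and capillary electrophoresis, with 6-FAM primer extension and HpaI digestion. Total RNA is taken 24 h after dosing transiently transfected HepG2 carrying cis-regulated reporter units. Bidirectional fit against DMSO.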

[9] = ATG_TA_CIS: Attagene CIS-FACTORIAL HepG2 Assay for human TA Basal Promoter (AID 2282964); conditions: HepG2 Attagene CIS-factorial TA basal promoter reporter; actives raise or lower the signal
Procedure, shortened: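 Multiplexed mRNA reporter assay, HepG2, 24 h. Reporter cDNA amplified, 6-FAM primer-extended, HpaI-cut, CE-sized; DMSO = negative control and baseline.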

[10] = ATG_TCF_b_cat_CIS: Attagene CIS-FACTORIAL HepG2 Assay for human T-Cell-Factor with beta-catenin (TCF/b-cat) (AID 2282965); conditions: HepG2 TCF/beta-catenin cis-reporter transcription, actives raise or lower the signal
Procedure, shortened: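 Endogenous TCF/LEF activity read as reporter transcript level via RT-PCR and capillary electrophoresis fluorescence in transfected HepG2, 24 h exposure; gain or loss of signal fitted against DMSO controls.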

[11] = ATG_TAL_CIS: Attagene CIS-FACTORIAL HepG2 Assay for human TAL Basal Promoter (AID 2282966); conditions: HepG2 Attagene cis-factorial TAL promoter reporter; actives raise or lower the signal;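 further: background control endpoint measuring basal TAL promoter reporter mRNA not a specific factor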
Procedure, shortened: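 Background-control endpoint: basal TAL promoter reporter transcripts in transiently transfected HepG2, measured 24 h after dosing. Read-out by RT-PCR with fluorescent primer extension and capillary electrophoresis; gain or loss of signal fitted relative to DMSO.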

[12] = ATG_TGFb_CIS: Attagene CIS-FACTORIAL HepG2 Assay for human Transforming Growth Factor (TGF) (AID 2282967); conditions: HepG2 Attagene CIS TGFb reporter, mRNA transcription; actives raise or lower the signal
Procedure, shortened: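 Transcript-level reporter readout: HepG2 transfectants, 24 h exposure, RNA to cDNA, reporter-specific PCR, fluorescent primer extension, capillary sizing against ROX standards. Gain- or loss-of-signal relative to DMSO.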

[13] = ATG_VDRE_CIS: Attagene CIS-FACTORIAL HepG2 Assay for human Vitamin D Receptor Element (VDRE) (AID 2282968); conditions: HepG2 VDRE cis-reporter transcription, actives raise or lower the signal
Procedure, shortened: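 Readout is VDRE-driven reporter mRNA reflecting endogenous factor activity in human HepG2 cells, sampled 24 h post-dose. Quantification used labelled RT-PCR products separated by capillary electrophoresis; bidirectional analysis relative to DMSO.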

[14] = molecular target: X-box-binding protein 1 (Homo sapiens) (UniProt P17861); assay: ATG_Xbp1_CIS: Attagene CIS-FACTORIAL HepG2 Assay for human X-box Binding Protein 1 (XBP1) (AID 2282972); conditions: HepG2 XBP1 cis-element reporter, Attagene multiplex; actives raise or lower the signal
Procedure, shortened: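 Multiplexed cis-reporter readout in transfected HepG2 liver cells. Exposure lasted 24 hours. Activity in either direction was fitted against DMSO as negative control and baseline.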

[15] = ATG_M_19_TRANS: Attagene TRANS-FACTORIAL HepG2 Assay for M19 Transcription Factor (Internal Marker) (AID 2282974; active means hit-call score of the fitted dose curve at least 0.9, where 1 is the maximum); conditions: HepG2 Attagene TRANS-FACTORIAL M19 internal marker reporter
Procedure, shortened: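 Gain-of-signal in reporter mRNA, relative to DMSO, was scored from capillary electrophoresis fluorescence. HepG2 cells carried transiently transfected multiple reporter transcription units and were incubated with test chemicals for 24 h.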

[16] = ATG_GAL4_TRANS: Attagene TRANS-FACTORIAL HepG2 Assay for GAL4 (Internal Marker) (AID 2282976; active means hit-call score of the fitted dose curve at least 0.9, where 1 is the maximum); conditions: HepG2 Attagene TRANS GAL4 internal marker reporter
Procedure, shortened: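 In transfected human HepG2 liver cells dosed 24 h, GAL4 reporter mRNA serves as a baseline marker. Detection by RT-PCR with fluorescent capillary electrophoresis, activity fitted upward relative to DMSO.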

[17] = molecular target: Estrogen receptor (Homo sapiens) (UniProt P03372); assay: ATG_ERa_TRANS: Attagene TRANS-FACTORIAL HepG2 Assay for human Estrogen Receptor alpha (ERa) (AID 2282970; active means hit-call score of the fitted dose curve at least 0.9, where 1 is the maximum); conditions: HepG2 Attagene TRANS ERa GAL4 reporter, mRNA
Procedure, shortened: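 Reporter transcripts were measured 24 h after dosing by RT-PCR with fluorescent primer extension and capillary electrophoresis. The system is transiently transfected HepG2 expressing exogenous NR-Gal4 chimeras driving GAL4-UAS reporters; DMSO is the baseline.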

Measured: AC50

Chain of Transcription factor Sp1 (Homo sapiens) (P08047 whole entry, looked up): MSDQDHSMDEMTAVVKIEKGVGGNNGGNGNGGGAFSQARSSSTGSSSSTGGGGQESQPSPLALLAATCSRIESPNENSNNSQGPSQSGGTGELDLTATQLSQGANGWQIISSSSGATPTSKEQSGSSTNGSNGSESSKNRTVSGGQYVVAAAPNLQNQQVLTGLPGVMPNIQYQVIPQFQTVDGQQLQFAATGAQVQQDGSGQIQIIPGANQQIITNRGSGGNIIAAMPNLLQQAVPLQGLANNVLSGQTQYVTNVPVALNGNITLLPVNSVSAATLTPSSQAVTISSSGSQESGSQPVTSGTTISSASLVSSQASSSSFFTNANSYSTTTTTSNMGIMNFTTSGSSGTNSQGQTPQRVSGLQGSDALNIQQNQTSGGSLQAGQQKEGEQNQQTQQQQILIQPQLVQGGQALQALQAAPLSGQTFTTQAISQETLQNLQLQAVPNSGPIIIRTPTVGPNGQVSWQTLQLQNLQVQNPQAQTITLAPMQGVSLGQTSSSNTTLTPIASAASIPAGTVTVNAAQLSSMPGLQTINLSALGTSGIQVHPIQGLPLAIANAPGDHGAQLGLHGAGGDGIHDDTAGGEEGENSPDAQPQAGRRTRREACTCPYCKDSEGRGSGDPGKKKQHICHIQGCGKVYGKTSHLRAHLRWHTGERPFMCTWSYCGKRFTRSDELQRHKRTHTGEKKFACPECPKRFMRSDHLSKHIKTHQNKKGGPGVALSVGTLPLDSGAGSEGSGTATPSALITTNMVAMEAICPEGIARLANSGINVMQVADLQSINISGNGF
Chain of X-box-binding protein 1 (Homo sapiens) (P17861 whole entry, looked up): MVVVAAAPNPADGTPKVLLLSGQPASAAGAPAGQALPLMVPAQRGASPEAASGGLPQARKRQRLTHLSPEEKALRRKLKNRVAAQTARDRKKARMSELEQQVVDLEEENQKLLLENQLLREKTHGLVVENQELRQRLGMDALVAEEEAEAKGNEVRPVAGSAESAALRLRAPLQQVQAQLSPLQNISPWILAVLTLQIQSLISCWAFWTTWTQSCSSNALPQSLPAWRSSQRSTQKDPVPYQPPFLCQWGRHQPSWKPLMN
Chain of Signal transducer and activator of transcription 3 (Homo sapiens) (P40763 whole entry, looked up): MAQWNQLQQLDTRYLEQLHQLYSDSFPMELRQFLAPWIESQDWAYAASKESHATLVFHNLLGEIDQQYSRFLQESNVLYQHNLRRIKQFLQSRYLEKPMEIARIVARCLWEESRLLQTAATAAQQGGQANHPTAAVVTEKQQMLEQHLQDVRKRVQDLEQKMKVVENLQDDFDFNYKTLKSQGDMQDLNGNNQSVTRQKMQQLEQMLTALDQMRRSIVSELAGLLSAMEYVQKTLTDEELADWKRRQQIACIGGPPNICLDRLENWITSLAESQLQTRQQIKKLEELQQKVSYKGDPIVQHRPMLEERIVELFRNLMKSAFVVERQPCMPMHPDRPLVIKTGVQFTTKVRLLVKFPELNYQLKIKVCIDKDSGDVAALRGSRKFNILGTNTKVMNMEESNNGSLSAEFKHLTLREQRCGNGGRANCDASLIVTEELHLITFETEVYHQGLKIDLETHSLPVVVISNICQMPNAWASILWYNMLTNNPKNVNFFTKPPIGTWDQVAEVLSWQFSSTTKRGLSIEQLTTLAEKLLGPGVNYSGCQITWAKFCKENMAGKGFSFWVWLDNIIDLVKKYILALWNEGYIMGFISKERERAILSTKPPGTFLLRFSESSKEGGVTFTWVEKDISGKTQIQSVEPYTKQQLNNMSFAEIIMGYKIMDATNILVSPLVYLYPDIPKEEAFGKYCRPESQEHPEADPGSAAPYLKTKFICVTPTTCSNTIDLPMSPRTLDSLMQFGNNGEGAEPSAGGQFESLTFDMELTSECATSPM
Chain of Paired box protein Pax-6 (Homo sapiens) (P26367 whole entry, looked up): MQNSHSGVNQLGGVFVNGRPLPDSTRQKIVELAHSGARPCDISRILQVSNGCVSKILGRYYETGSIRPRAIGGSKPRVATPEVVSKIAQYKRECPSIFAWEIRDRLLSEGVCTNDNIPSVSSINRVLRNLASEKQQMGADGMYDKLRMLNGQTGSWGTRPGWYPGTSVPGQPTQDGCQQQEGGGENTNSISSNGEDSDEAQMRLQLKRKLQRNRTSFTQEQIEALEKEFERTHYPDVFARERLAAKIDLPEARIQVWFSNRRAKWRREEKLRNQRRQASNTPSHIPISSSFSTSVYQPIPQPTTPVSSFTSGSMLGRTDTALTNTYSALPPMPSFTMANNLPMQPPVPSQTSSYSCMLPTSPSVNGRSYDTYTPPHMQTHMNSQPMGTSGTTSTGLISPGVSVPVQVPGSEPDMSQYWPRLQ
Chain of Estrogen receptor (Homo sapiens) (P03372 whole entry, looked up, the tested form may be a part): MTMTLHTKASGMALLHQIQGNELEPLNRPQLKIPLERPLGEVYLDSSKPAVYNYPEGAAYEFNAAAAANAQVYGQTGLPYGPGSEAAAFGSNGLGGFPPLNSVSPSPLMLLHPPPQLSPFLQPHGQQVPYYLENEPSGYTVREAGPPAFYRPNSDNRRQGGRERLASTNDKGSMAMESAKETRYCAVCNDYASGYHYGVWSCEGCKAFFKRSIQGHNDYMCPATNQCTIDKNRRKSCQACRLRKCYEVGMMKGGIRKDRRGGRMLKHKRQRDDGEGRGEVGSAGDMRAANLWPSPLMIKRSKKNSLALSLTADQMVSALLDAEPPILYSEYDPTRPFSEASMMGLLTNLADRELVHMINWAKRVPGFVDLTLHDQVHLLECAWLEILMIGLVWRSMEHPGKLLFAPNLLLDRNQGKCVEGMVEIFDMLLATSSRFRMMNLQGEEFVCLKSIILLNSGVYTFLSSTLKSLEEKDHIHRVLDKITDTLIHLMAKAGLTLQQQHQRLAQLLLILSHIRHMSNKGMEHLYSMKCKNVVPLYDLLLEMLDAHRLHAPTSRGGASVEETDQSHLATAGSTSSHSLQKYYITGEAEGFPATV

Clc1cccnc1
active: [2] 27 µM
not listed: [17]
inactive: all other assays above

Cc1ccc(C)c(OCCCC(C)(C)C(=O)O)c1
active: [2] 22.5 µM | [17] 20.2 µM
not listed: [3] | [13] | [15]
inactive: all other assays above

CC(C)=NNC(N)=S
not listed: [2] | [10] | [15] | [17]
inactive: all other assays above

Nc1ccnc(=O)[nH]1
not listed: [2] | [8] | [16]
inactive: all other assays above
